Screens: PubChem, National Center for Advancing Translational Sciences (NCATS)
The list is not random: actives were taken first. Their share in the collection is about 16%.
TDP1 inh = qHTS Assay for Inhibitors of Tyrosyl-DNA Phosphodiesterase (TDP1). Tyrosyl-DNA phosphodiesterase 1 (Homo sapiens), Q9NUW8. recombinant TDP1, AlphaScreen DNA substrate cleavage. Potency, µM (doses to about 130 µM), for inactives: at the highest dose activity change, negative = inhibition, hits mostly inhibitors. hit rate 0.28% among 350,000. AID 485290, 2010; note: potency is the fitted concentration of half-maximal effect; % is set by controls: 0 for no effect and ±100 for the full control effect; nearly all actives have a fitted effect of over 40% in size
Target sequence (Q9NUW8 whole entry, looked up): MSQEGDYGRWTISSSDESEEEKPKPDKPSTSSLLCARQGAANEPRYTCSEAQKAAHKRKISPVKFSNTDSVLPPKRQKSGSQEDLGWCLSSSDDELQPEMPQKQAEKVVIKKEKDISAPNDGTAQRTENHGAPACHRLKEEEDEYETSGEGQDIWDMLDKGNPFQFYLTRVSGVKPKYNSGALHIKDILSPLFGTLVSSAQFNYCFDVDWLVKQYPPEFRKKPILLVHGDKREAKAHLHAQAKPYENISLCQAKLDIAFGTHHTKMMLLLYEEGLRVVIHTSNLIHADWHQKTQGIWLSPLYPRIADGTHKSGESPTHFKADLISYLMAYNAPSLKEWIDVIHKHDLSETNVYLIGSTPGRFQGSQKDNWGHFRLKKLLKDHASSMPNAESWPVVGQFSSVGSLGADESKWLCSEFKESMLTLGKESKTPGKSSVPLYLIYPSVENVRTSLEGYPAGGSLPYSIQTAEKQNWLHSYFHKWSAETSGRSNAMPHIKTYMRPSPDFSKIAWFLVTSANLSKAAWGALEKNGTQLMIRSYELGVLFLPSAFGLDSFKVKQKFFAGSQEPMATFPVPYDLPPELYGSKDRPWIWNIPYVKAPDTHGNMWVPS
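Signal: AlphaScreen proximity between streptavidin donor and anti-FITC acceptor beads on intact substrate. Reaction: Tdp1 1 nM, substrate 15 nM final, 5 min RT after 15 min compound preincubation.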
miR-21 reporter = qHTS Assay for Modulators of miRNAs and/orActivators of miR-21 | HeLa miR-21 FLuc reporter, luciferase, 48 h | Potency, µM (series often up to 38.3 µM), for inactives: top-dose activity change, positive = activation, usual class: activators | 340,000 tested, under 10 active | AID 2288, 2010;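 note: % of control where 0% means no effect; miR-21 action dims this reporter so a rising signal means less miR-21 action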
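Compounds were titrated across several concentrations (up to approximately 40 uM) and incubated 48 hours with HeLa miR-21-FLuc reporter cells (miR-21 target sequence downstream of FLuc, endogenous miR-21). Readout was firefly luciferase luminescence after lytic detection reagent.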
uPA surface inh = qHTS for Inhibitors of Cell Surface uPA Generation; cell surface uPA generation assay, qHTS; hit rate 0.31% among 330,000; Potency, µM (doses to about 38.3 µM), for inactives: top-dose activity change, negative = inhibition, actives largely listed as inhibitors; active = well fitted inhibition curve with a large enough effect; inconclusive = small, poorly fitted or top-dose-only effect; inactive = no such curve, though single readings can be large or run the other way; tested in mouse RAW 264.7 cells; note: potency is the fitted concentration of half-maximal effect; % is set by controls: 0 for no effect and ±100 for the full control effect; nearly all actives have a fitted effect of over 55% in size
DT40 TDP1 CPT = qHTS for Inhibitors of human tyrosyl-DNA phosphodiesterase 1 (TDP1): qHTS in cells in presence of CPT | Potency, µM (series often up to 46.2 µM), for the others: at the highest dose activity change, negative = growth inhibition, usual class: inhibitors | chicken DT40 Tdp1-/-;hTDP1 cells + 20 nM CPT, ATP luminescence, 48 h | hit rate 12% among 420,000; note: potency is the fitted concentration of half-maximal effect; % is set by controls: 0 for no effect and ±100 for the full control effect; nearly all actives have a fitted effect of over 55% in size
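Chicken DT40 Tdp1-/- cells stably complemented with human TDP1 were seeded at 400 cells/well in medium containing 20 nM camptothecin, exposed to pin-transferred compounds, and grown at 37 °C for at least 48 hr. Viability was read as ATP luminescence.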
TDP1 cell noCPT = qHTS for Inhibitors of human tyrosyl-DNA phosphodiesterase 1 (TDP1): qHTS in cells in absence of CPT | AID 686978, 2013 | DT40 Tdp1-/- hTDP1 cells, no CPT, ATP luminescence, 48 h | hit rate 15% among 420,000 | Potency, µM (titrated, usually from 46.2 µM), without a hit: at the top dose activity change, negative = growth inhibition, actives largely listed as inhibitors; note: potency is the fitted concentration of half-maximal effect; % is set by controls: 0 for no effect and ±100 for the full control effect; nearly all actives have a fitted effect of over 55% in size
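DT40 Tdp1-/-;hTDP1 cells, no CPT (DMSO vehicle only), 400 cells/well; compounds pin-transferred; ≥48 hr, 37 °C; CellTiter-Glo 30 min RT dark, luminescence read.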
Active calls of the source: *; ? = inconclusive; / = no result given; ! = not confirmed by another sample; [ ] = dose if it differs, or a comment. Unless noted, calls come from the whole dose curve; as a rule, active = well fitted curve in the direction sought with a large enough effect; inconclusive = small, poorly fitted or top-dose-only effect, or another doubt; inactive = no such curve, though single readings can be large; an effect the other way counts as inactive or inconclusive.

SMILES	TDP1 inh	miR-21 reporter	uPA surface inh	DT40 TDP1 CPT	TDP1 cell noCPT
CCOC(=O)c1c(NC(=O)COC(=O)/C=C/c2ccco2)sc2c1CC(C)(C)NC2(C)C	/	/	2%	?	5.8µM*
Cc1ccc(S(=O)(=O)N2CCSC2c2ccco2)cc1 (stereo unspecified)	1%	-5%	-2%	1%	18µM*
CCOC(=O)COc1ccc(CC)cc1C(=O)c1ccn2nc(-c3ccc(C)cc3)cc2n1	10%	28%	/	?	?
COc1ccc(S(=O)(=O)N2CCCCCC2)cc1C(=O)N(C)CC(=O)Nc1ccccc1Br	/	/	-16%	?	9.2µM*
CC(C)(C)c1ccc(CC(=O)N2CCC2(C)C(=O)O)cc1 (stereo unspecified)	/	/	/	6%	-21%
CCOC(=O)Cn1c(=O)oc2cc(S(=O)(=O)Nc3ccc(F)cc3)ccc21	3%	-2%	-2%	?	?
CC(C)n1ncc2c(C(=O)N3CCN(Cc4ccc(Br)s4)CC3)cc(C3CC3)nc21	3%	/	12%	26µM*	23µM*
CC1CN(C(=O)Cn2cc(S(=O)(=O)CC(=O)N(C)c3ccccc3)c3ccccc32)CC(C)O1 (stereo unspecified)	4%	-2%	-4%	14%	0%
CCN(C(=O)c1cc2c(=O)n3cccc(C)c3nc2n1CCCOC)C1CCCCC1	-9%	10%	-4%	21µM*	16µM*
CC(=O)Nc1ccc(S(=O)(=O)NCCC(=O)N2CCN(C(c3ccccc3)c3ccccc3)CC2)cc1	/	/	-1%	?	16µM*
Cc1cc(CNC(=O)CC2C(=O)NCCN2CC(C)(C)C)nn1C (stereo unspecified)	/	0%	13%	8%	8%
COc1cccc(-c2nnc(Nc3nc4c(F)cccc4s3)o2)c1	-2%	-30%	?	21µM*	23µM*
COc1ccc(-c2[nH]ncc2C(=O)NCc2cccc(OC)c2)cc1	-4%	-12%	/	-26%	-26%
CCc1c(O)nc(SC2CC(=O)N(c3ccccc3)C2=O)[nH]c1=O (stereo unspecified)	0%	-4%	2%	6%	-11%
COc1ccccc1-c1ccnc(-n2ncc(C(=O)N(C)CCc3ccccn3)c2C)n1	/	/	/	8%[9.04 µM]	8%
Cc1ccc(C(=O)NCCCNC(=O)COc2ccc(C)c(C)c2)cn1	6%	0%	-1%	10%	-13%
Cc1ccc(S(=O)(=O)N(C)CC(=O)Nc2nc3ccccc3s2)cc1	3%	0%	-2%	16µM*	21µM*
S=C(NCCc1ccccc1)NC1CCC(NC(=S)NCCc2ccccc2)CC1 (stereo unspecified)	2%	0%	11%	3%	12%
Cc1ccnc2ccc(-c3nc4ccccc4o3)cc12	0%	-40%	-6%	21µM*	10µM*
CCc1nc2ccccc2n1CC(=O)Nc1cc(C)on1	1%	-1%	-1%	-6%	?
COc1ccccc1Nc1nn2c(=O)c3ccc(C(=O)NC4CCCCC4)cc3nc2s1	3%	5%	/	2.3µM*	3.7µM*
CNC(=S)N1CCC(NC(=O)C(Cc2ccc(OC)cc2)NC(C)=O)CC1 (stereo unspecified)	/	3%	24%	10%	2%
Cc1sc(NC(=O)c2ccco2)c(C(c2cccnc2)N2CCCC2)c1C (stereo unspecified)	7%	-13%	/	2.9µM*	2.3µM*
CCOC(=O)C1(Cc2ccc(Cl)cc2)CCN(CCCn2cccn2)CC1	-6%	3%	-2%	?	21µM*
Brc1ccc2c(c1)C(C1=NCCN1)c1ccccc1CS2 (stereo unspecified)	5%	22%	0.5µM*	7.3µM*	5.8µM*
Cc1ccc(C)c(N2CCN(c3ccc(NC(=O)c4cccs4)cc3C(=O)O)CC2)c1	-9%	-3%	/	-23%	?
COc1cc(Cl)c(NC(=O)c2cc3ccccn3n2)c(OC)c1	3%	-71%	/	16µM*	21µM*
CN(C)c1ccc(N2[C@@H](CC(=O)O)c3cc(C(F)(F)F)ccc3S2(=O)=O)cc1	/	/	2%	?	?
